PubChem BioAssay (NCI)
The panel holds about 83,000 compounds, 20% with a hit somewhere; the sample as a whole holds those more often.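 Activity criterion: percent growth below 10, measured after cells in 96-well plates were exposed to a single compound concentration for 48 hours.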 Unmarked numbers belong to inactive results. Active and inactive are the calls of the source.

Columns and labels:
Experiment in all cases: NCI-60 one-dose screen, 48 h (100 = growth as untreated, 0 = no growth, -100 = all killed)
Details in all cases: 10 µM unless noted
NCI-H23 lung = system: NCI-H23 lung
NCI-H226 lung = system: NCI-H226 lung
NCI-H322M lung = system: NCI-H322M lung
HOP-62 NSCLC = system: HOP-62 NSCLC
NCI-H460 lung = system: NCI-H460 lung
HOP-92 NSCLC = system: HOP-92 NSCLC
NCI-H522 lung = system: NCI-H522 lung
A549/ATCC NSCLC = system: A549/ATCC NSCLC
786-0 renal = system: 786-0 renal
COLO 205 colon = system: COLO 205 colon
DU-145 prostate = system: DU-145 prostate
K-562 leukemia = system: K-562 leukemia
MALME-3M melanoma = system: MALME-3M melanoma
MDA-MB-231 breast = system: MDA-MB-231 breast
RXF 393 renal = system: RXF 393 renal
SF-268 CNS = system: SF-268 CNS
SF-295 CNS = system: SF-295 CNS
SF-539 CNS = system: SF-539 CNS
UACC-257 melanoma = system: UACC-257 melanoma
M14 melanoma = system: M14 melanoma

Compound	growth (NCI-H23 lung)	growth (NCI-H226 lung)	growth (NCI-H322M lung)	growth (HOP-62 NSCLC)	growth (NCI-H460 lung)	growth (HOP-92 NSCLC)	growth (NCI-H522 lung)	growth (A549/ATCC NSCLC)	growth (786-0 renal)	growth (COLO 205 colon)	growth (DU-145 prostate)	growth (K-562 leukemia)	growth (MALME-3M melanoma)	growth (MDA-MB-231 breast)	growth (RXF 393 renal)	growth (SF-268 CNS)	growth (SF-295 CNS)	growth (SF-539 CNS)	growth (UACC-257 melanoma)	growth (M14 melanoma)
C1Cc2onc(-c3noc4c3CCC4)c2C1	105%	120%	103%	103%	137%	108%	96.5%	104%	106%	115%	115%	109%	108%	116%	134%	110%	104%	108%	110%	110%
Cc1ccc(OC(=O)c2ccccc2)cc1	114%	100%	123%	97.7%	106%	130%	91.8%	98.7%	112%	96.1%	114%	101%	123%	126%	107%	108%	117%	106%	94.3%	113%
N#CCCN1C(=O)CCC1C(=O)O (stereo not given)	109%	113%	112%	119%	107%	109%	85%	103%	107%	115%	114%	96.8%	114%	129%	115%	97.3%	101%	104%	93.4%	104%
Cc1cc2nc(C)c(C)nc2cc1C	93.7%	84%	118%	92.5%	101%	63.8%	95.6%	101%	103%	98.7%	115%	119%	109%	101%	109%	109%	89%	104%	97.8%	108%
C=C1C(=O)C2CCC1C2 (stereo not given)	107%	99.8%	97.5%	102%	113%	102%	91.8%	98.4%	92.8%	112%	98.4%	92.6%	93.6%	103%	112%	88.9%	102%	105%	105%	96.5%
CC(=O)OC(C)c1cccc(C#N)c1 (stereo not given)	103%	94.7%	104%	94.8%	108%	91.3%	103%	98.6%	104%	113%	108%	103%	103%	108%	110%	103%	102%	101%	100%	97.4%
Cn1c(=O)c2[nH]c(CCCCC(=O)O)nc2n(C)c1=O	114%	118%	101%	108%	116%	88.9%	96.2%	103%	114%	103%	110%	109%	115%	110%	127%	99.2%	123%	106%	103%	111%
N#Cc1ccc(OC(=O)Nc2c(Cl)cc(Cl)cc2Cl)cc1	109%	107%	100%	103%	139%	98.9%	89.8%	96.3%	100%	128%	111%	101%	95%	101%	125%	112%	108%	91.7%	97.7%	112%
CN=S(=O)(OCCCCCOS(=O)(=NC)c1ccc(C)cc1)c1ccc(C)cc1 (stereo not given)	89.1%	86%	101%	101%	55.7%	59.2%	116%	119%	99.3%	113%	85.7%	70.4%	100%	97.2%	123%	99%	91.6%	90.7%	124%	96.9%
Nc1ccccc1SC1CC(=O)N(c2ccc(Cl)c(Cl)c2)C1=O (stereo not given)	104%	106%	128%	96.6%	117%	101%	117%	99.9%	93.9%	127%	113%	122%	177%	94.4%	130%	97.6%	127%	83.1%	-6.15% (active)	94.8%
CC(=O)N=c1ccc2nc3c(cc(N)c4ccccc43)oc-2c1	-27.8% (active)	80.4%	3.7% (active)	1.21% (active)	-41.2% (active)	-56.9% (active)	-78.1% (active)	11.2%	-43.8% (active)	-84.6% (active)	-96% (active)	-55.7% (active)	-67.3% (active)	-9.2% (active)	14%	-11.1% (active)	-65.7% (active)	-71.2% (active)	-81.5% (active)	-68.8% (active)
CCC(/C=C\C(C)=O)CC	101%	107%	99%	94.9%	100%	102%	106%	104%	101%	107%	111%	113%	98.4%	103%	97.8%	106%	104%	100%	94.8%	104%
c1ccc2c(NCCCN3CCN(CCCNc4c5ccccc5nc5ccccc45)CC3)c3ccccc3nc2c1	-86.2% [100 µM] (active)	-26.2% [100 µM] (active)	-33.2% [100 µM] (active)	-32.5% [100 µM] (active)	-19.5% [100 µM] (active)	-26.4% [100 µM] (active)	-72.1% [100 µM] (active)	-24.8% [100 µM] (active)	-28.5% [100 µM] (active)	-52.6% [100 µM] (active)	-63.4% [100 µM] (active)	-10.1% [100 µM] (active)	-69.7% [100 µM] (active)	-40.3% [100 µM] (active)	-90.3% [100 µM] (active)	-34.9% [100 µM] (active)	-48.1% [100 µM] (active)	-79.2% [100 µM] (active)	-36.4% [100 µM] (active)	-81% [100 µM] (active)
COc1cc(OC)c2cc(C(=O)c3ccc(C#N)cc3)c(=O)oc2c1	96.9%	92.2%	92.3%	88.6%	107%	107%	93.1%	99%	84%	117%	102%	85.1%	95.7%	79.3%	109%	88.1%	97.2%	82.5%	102%	105%
Clc1ccc(/C=C/c2ccccn2)cc1	91.2%	101%	107%	94.7%	104%	56.3%	87.1%	92.2%	98.1%	105%	109%	107%	108%	98.9%	116%	91.3%	100%	94.2%	103%	101%
COC(CCCl)c1ccc(Cl)cc1 (stereo not given)	107%	101%	97.5%	114%	107%	121%	74.6%	95.4%	100%	111%	111%	89%	98.9%	119%	113%	110%	112%	101%	78%	101%
O=C(O)Cc1ccccn1	102%	102%	102%	109%	108%	99.1%	100%	106%	102%	97.8%	111%	108%	85.7%	116%	133%	100%	114%	109%	98.6%	112%
